This is a sample that favours compounds with a hit; in the whole collection about 3.3% have one here.
HttQ103 aggreg = qHTS Multiplex Assay to Identify Dual Action Probes in a Cell Model of Huntington: Aggregate Formation (GFP). Potency, µM (doses to about 46.1 µM), for the others: at the highest dose activity change, negative = inhibition, usual class: inhibitors. actives 1.1% (n = 220,000). AID 1688, 2009. PC12 HttQ103-GFP aggregates, Acumen cytometry, 40 h; also: potency is read from the fitted curve at half-maximal effect; % is scaled to controls: 0 for no effect and ±100 for the full control effect; nearly all actives have a fitted effect of over 60% in size
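PC12 cells with ecdysone-inducible HTT exon1 Q103-GFP, induced by 100 nM tebufenozide, given compounds in a concentration series. GFP aggregates (1–25 um, 6 SD above background) counted in lysates by laser-scanning cytometry, 488 nm excitation.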
PNC inhibitor = High Content Assay for Compounds that inhibit the Assembly of the Perinucleolar Compartment. PC3M PTB-GFP, PNC prevalence imaging, 16 h; stronger effect = lower value. actives 3.1% (n = 140,000). activity change (PNC), negative = inhibition, % at 10 µM. AID 2417, 2010;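 active = readout at or below -70, meaning at least 70% loss of cells showing the perinucleolar compartment, a nuclear body marking cancer cells; inconclusive = readout between -30 and a set limit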;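 also: plate controls were DMSO wells for no effect and camptothecin positive control wells for full effect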
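Compounds are pinned in duplicate onto adhered PC3M cells stably expressing GFP-tagged PTB and incubated 16 h at 37 C. Cells are then fixed, nuclei stained with Hoechst, and PNC-positive cells counted.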
12-hLO inh = qHTS Assay for Inhibitors of 12-hLO (12-human lipoxygenase). purified 12-hLO, xylenol orange hydroperoxide absorbance. Potency, µM (titrated, usually from 57.1 µM), for inactives: at the top dose activity change, negative = inhibition, usual class: inhibitors. actives 0.12% (n = 150,000). Polyunsaturated fatty acid lipoxygenase ALOX12 (Homo sapiens), P18054. AID 1452, 2008; also: potency is read from the fitted curve at half-maximal effect; % is scaled to controls: 0 for no effect and ±100 for the full control effect; nearly all actives have a fitted effect of over 55% in size
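150 nM 12hLO, 25 mM Hepes pH 7.0 + 0.01% Triton X-100; cpd preinc 15 min RT; 40 uM arachidonic acid, 30 min RT; Fe-XO 30 min; A573/A405 ratio as read-out.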
HTT cytoprotect = qHTS Multiplex Assay to Identify Dual Action Probes in a Cell Model of Huntington: Cytoprotection (ATP). PC12 HTT-Q103 induced, cytoprotection, ATP luminescence, 40 h. AID 1471, 2008. actives 0.14% (n = 230,000). Potency, µM (series often up to 56.4 µM), without a hit: cytoprotection (ATP increase), usual class: activators; also: potency is read from the fitted curve at half-maximal effect; % of control where 0% means no effect; nearly all actives have a fitted effect of over 45% in size
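Readout: ATPlite luminescence (ATP level). Model: stable PC12, inducible Htt exon1 Q103-GFP. Inducer: tebufenozide, 100 nM final. Compounds: dose series. No G418 in medium.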
NPSR antag = qHTS Assay for Antagonists of the Neuropeptide S Receptor: cAMP Signal Transduction | Q6W5P4 | Potency, µM (series often up to 38.3 µM), for the others: top-dose activity change, negative = inhibition, actives largely listed as inhibitors | CHO-NPSR cells, cAMP TR-FRET, antagonist mode | actives 1% (n = 220,000) | AID 1461, 2008; also: potency is read from the fitted curve at half-maximal effect; % is scaled to controls: 0 for no effect and ±100 for the full control effect; nearly all actives have a fitted effect of over 50% in size
Target sequence (Q6W5P4 whole entry, looked up): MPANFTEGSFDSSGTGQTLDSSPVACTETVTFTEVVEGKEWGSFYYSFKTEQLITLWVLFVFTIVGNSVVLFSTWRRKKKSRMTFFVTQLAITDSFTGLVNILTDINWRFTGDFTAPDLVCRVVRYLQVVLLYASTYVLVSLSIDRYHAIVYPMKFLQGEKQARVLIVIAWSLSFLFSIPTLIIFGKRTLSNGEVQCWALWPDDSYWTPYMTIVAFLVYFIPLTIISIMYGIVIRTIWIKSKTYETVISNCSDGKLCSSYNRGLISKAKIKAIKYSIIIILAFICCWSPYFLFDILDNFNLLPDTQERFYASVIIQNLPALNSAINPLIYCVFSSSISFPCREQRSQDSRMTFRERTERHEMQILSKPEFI
IMPase inh = qHTS Assay for Identifying the Cell-Membrane Permeable IMPase Inhibitors; inhibition (IP1 accumulation), % at 46.1 µM; Inositol monophosphatase 1 (Rattus norvegicus), P97697; 120,000 tested, under 10 active; CHO-M1 cells, IP1 accumulation, HTRF TR-FRET ratio; active = well fitted curve in the direction sought with a large enough effect in the signal ratio, not every such curve was filed as active; inconclusive = small, poorly fitted or top-dose-only effect, or a change in a side signal; inactive = no such curve, though single readings can be large or run the other way; the % refers to the signal ratio;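 also: cells stimulated with carbachol in lithium chloride buffer; plate controls were DMSO basal wells for no effect and reference inhibitor wells for full effect; higher means more IMPase inhibition seen as more IP1 and lower FRET ratio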
Target sequence (P97697 whole entry, looked up): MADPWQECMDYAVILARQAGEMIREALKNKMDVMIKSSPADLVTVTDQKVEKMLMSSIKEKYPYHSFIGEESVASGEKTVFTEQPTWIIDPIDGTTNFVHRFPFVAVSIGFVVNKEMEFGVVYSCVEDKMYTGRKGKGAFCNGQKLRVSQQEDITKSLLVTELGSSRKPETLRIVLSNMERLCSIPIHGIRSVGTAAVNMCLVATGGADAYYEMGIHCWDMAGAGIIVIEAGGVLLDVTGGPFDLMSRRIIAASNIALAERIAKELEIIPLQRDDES
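Carbachol-driven Gq signalling in CHO-M1 cells (2000/well) generates IP1. Compounds that block IMPase raise IP1 and so reduce the FRET signal from Eu-anti-IP1 and d2-IP1 after a 10 min room-temperature lysis.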
Active calls of the source: *; u = inconclusive; x = no result shown; [ ] = dose if it differs, or a comment. Unless noted, calls follow the shape of the dose curve; as a rule, active = well fitted curve in the direction sought with a large enough effect; inconclusive = small, poorly fitted or top-dose-only effect, or another doubt; inactive = no such curve, though single readings can be large; an effect the other way counts as inactive or inconclusive.

SMILES | HttQ103 aggreg | PNC inhibitor | 12-hLO inh | HTT cytoprotect | NPSR antag | IMPase inh
COc1ccc(S(=O)(=O)N2CCC(C(=O)Nc3ccc(Oc4ccccc4)cc3)CC2)cc1OC | x | x | x | x | x | -7
Cc1c(C(=O)O)oc2ccc(S(=O)(=O)NC3CCCCCCC3)cc12 | 24% | -113* | 1% | x | -1% | x
CCCCN(CC)Cc1c(O)ccc2c(-c3ccccc3)cc(=O)oc12 | -5%[9.22 µM] | x | x | 17%[10 µM] | 1% | x
Cc1ccsc1-c1nc(CSCC(=O)N2CCN(c3ccccc3)CC2)c(C)o1 | 13µM* | u | -4% | 10% | u | 3
COc1ccc(OC)c(C2/C(=C(/O)c3cnn(-c4ccccc4)c3C)C(=O)C(=O)N2CCN(C)C)c1 (stereo not drawn) | 10µM* | -6 | 4% | -14% | -23%[46.1 µM] | u
CCN1CCCC1CNCC(O)COc1ccc(C(C)(C)C)cc1C (stereo not drawn) | -22% | x | x | -56% | 7% | x
C#CC[N+](C)(C)CCCCCCCCCC | u | u | -1% | -7%[10 µM] | 12% | 16
C[C@]12CCC3c4ccc(O)cc4CCC3C1CCC2OC(=O)CCC1CCCC1 (stereo partly drawn) | x | x | -7% | x | x | x
c1nc(N2CCOCC2)c2cc(-c3ccoc3)ccc2n1 | x | x | x | -81% | x | x
O=C(CCc1nc2ccccc2s1)NC1CCOC1=O (stereo not drawn) | 26%[9.22 µM] | x | x | 10%[10 µM] | -24% | x
O=C(Nc1ccc(S(=O)(=O)Nc2ncccn2)cc1)c1ccco1 | 10% | 16 | -2% | 16% | -16%[46.1 µM] | -1
CC(=O)N[C@H](Cc1c[nH]c2ccccc12)C(N)=O | x | x | -6% | x | x | x
O=C(O)c1cc(-c2ccccc2)nc2ccccc12 | 17% | 11 | -4% | -21% | -13% | x
O=C(NNS(=O)(=O)c1ccc([N+](=O)[O-])cc1)c1cnn(-c2ccccc2)c1-n1cccc1 | 3% | -100* | 1% | -2%[10 µM] | -9%[46.1 µM] | 8
CCN(CC)S(=O)(=O)c1ccc(Oc2cccc(C(C)=O)c2)nc1 | 5.6µM* | -21 | -11% | 7% | u | 1
CCCCn1c(CN(C)Cc2ccccc2)nc2c1c(=O)n(C)c(=O)n2C | 20µM* | 18 | 1% | 24%[10 µM] | -3%[46.1 µM] | -6[1.84 µM]
CON(c1nc(N(C)C)nc(N(C)C)n1)S(=O)(=O)c1ccccc1Cl | -5% | -100* | 1% | -22% | -13%[46.1 µM] | 2
CCOc1ccc(-c2nc(CSc3nnc(N)s3)cs2)cc1OC | 1% | -101* | -1% | -11% | u | 1
O=C(COC(=O)c1cccc([N+](=O)[O-])c1)c1ccc(OCc2ccccc2)cc1 | -6% | -116* | -2% | 6%[10 µM] | 3% | x
Cc1cc2occ(CC(=O)Nc3nnc(C4CC4)s3)c2cc1C | 13% | -13 | -5% | 10% | -19%[46.1 µM] | 1
CCC(C(=O)O)P(=O)(c1ccc(Cl)cc1)c1ccc(Cl)cc1 (stereo not drawn) | 0%[9.22 µM] | x | x | -12%[10 µM] | 7% | x
O=C(COC(=O)Cc1ccsc1)NCC1CCCCC1 | 6%[9.22 µM] | -90* | 6% | 16% | -11%[46.1 µM] | 8
O=C(Nc1ccc(F)cc1)Nc1ccc(N2CCCC2)c(S(=O)(=O)Nc2ccccc2Cl)c1 | u | 43 | 1% | -31%[10 µM] | 10µM* | x
N#CCC(=O)c1sccc1-n1cccc1 | 9% | x | x | 7% | -1% | x
Cc1cc2c(c(=O)o1)C1(C(=O)N(C)c3ccccc31)C(C#N)=C(N)O2 (stereo not drawn) | -14% | 30 | -1% | 0%[10 µM] | 6%[46.1 µM] | 1
SMILES | HttQ103 aggreg | PNC inhibitor | 12-hLO inh | HTT cytoprotect | NPSR antag | IMPase inh
COC(=O)c1ccccc1NC(=O)C1COc2ccccc2O1 (stereo not drawn) | u | u | -10% | 3% | u | 19
CC(=O)O[C@]1(C(C)=O)CC[C@H]2[C@@H]3C=C(Cl)C4=CC(=O)CC[C@]4(C)[C@H]3CC[C@@]21C | -3% | -1 | 3% | -56% | 5µM* | x
CC(/C=N/n1c(-c2ccc(Cl)cc2)n[nH]c1=S)=C\c1ccco1 | 3%[9.22 µM] | u | -4% | 3%[10 µM] | -18%[46.1 µM] | 5
Cc1nc2ccccn2c1C(=O)NCc1cccnc1 | -9% | -85* | 0% | -9%[10 µM] | 6%[46.1 µM] | -8
COc1ccccc1NC(=S)N(Cc1ccco1)Cc1cc2cc(C)cc(C)c2[nH]c1=O | 9% | 23 | 1% | -12%[10 µM] | -24% | -3
CCc1c(C)nc2nc(-c3ccccc3)nn2c1NCc1ccc(C)cc1 | x | x | x | x | x | -13
COc1ccc(-c2nc3cc(C(C)C)ccc3o2)cc1NC(=O)COc1ccc(C)cc1C | x | x | x | x | x | 10
c1cn(-c2ncnc3sc4c(c23)CCCC4)cn1 | 11µM* | 34 | 3% | 20%[10 µM] | 3%[46.1 µM] | -7
Cn1cc(-c2ccccc2C(N)=O)c(=O)c2cc(Cl)ccc21 | 9% | x | x | 11%[10 µM] | 7% | x
CSc1nc2sc3c(c2c(=O)n1C)CCCC3 | 1% | -87* | 0% | -22% | 0%[46.1 µM] | 5
CC1CC(C)CN(C(=O)C(C)N(C)CC(=O)Nc2ccc(Cl)cc2)C1 (stereo not drawn) | -27% | x | x | -45% | -5% | x
CCc1cccc(C)c1NC(=O)CSc1nnc(CCCOc2ccc(Cl)cc2Cl)n1C | 11% | -113* | -5% | x | -19% | x
COc1ccccc1OC(=O)c1ccc2nsnc2c1 | 1% | -81* | 1% | -14%[10 µM] | -8%[46.1 µM] | -11
Cc1ccc(C)c(NC(=S)NNC(=O)c2csc(C(C)C)c2)c1 | -1% | -119* | -22% | 10%[10 µM] | -5% | 3
Cc1nnc(N(C)C(=O)Cc2ccc3c(c2)OCO3)s1 | -17% | -100* | -7% | 2%[10 µM] | 5%[46.1 µM] | -5
Cc1ccc(S(=O)(=O)N(CCc2ccccc2)CC(=O)Nc2ccc(Br)cc2)cc1 | x | x | x | x | x | 1

Bioassay records: PubChem, National Center for Advancing Translational Sciences (NCATS)
